ΔTm data for 16 molecules are collected here from ChEMBL document CHEMBL5724796, “Tm Shift (DSF) assay results for EUbOPEN Chemogenomics Library” (2024).

In general, ΔTm refers to the change in melting temperature against a reference sample.

Holding throughout (conditions): Compound concentration 20.0 uM
The target of experiment [1] is Tyrosine-protein kinase ABL1 (Homo sapiens) (UniProt P00519).
The target of experiment [2] is Bromodomain-containing protein 4 (Homo sapiens) (UniProt O60885).
The target of experiment [3] is Cyclin-dependent kinase 2 (Homo sapiens) (UniProt P24941).
Experiment [4] concerns the target Casein kinase I isoform delta (Homo sapiens) (UniProt P48730).
Experiment [5] deals with Glycogen synthase kinase-3 beta (Homo sapiens) (UniProt P49841).
Experiment [6] deals with Mitogen-activated protein kinase 1 (Homo sapiens) (UniProt P28482).
The target in experiment [7] is T1, Aurora kinase A (Homo sapiens) (UniProt O14965).
T1 sequence (whole entry): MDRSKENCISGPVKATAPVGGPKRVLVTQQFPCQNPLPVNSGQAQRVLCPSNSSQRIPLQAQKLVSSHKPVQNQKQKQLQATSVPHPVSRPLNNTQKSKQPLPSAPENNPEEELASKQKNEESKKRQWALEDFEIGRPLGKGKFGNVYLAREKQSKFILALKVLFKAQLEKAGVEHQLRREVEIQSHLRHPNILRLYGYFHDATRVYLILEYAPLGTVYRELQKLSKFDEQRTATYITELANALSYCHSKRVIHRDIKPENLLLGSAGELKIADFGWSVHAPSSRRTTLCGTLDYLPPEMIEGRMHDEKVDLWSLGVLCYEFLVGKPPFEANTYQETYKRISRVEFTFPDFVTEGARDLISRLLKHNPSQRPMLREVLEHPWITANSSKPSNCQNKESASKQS

For experiment [8], the target named is T2, Transcription intermediary factor 1-alpha (Homo sapiens) (UniProt O15164).
T2 sequence (whole entry): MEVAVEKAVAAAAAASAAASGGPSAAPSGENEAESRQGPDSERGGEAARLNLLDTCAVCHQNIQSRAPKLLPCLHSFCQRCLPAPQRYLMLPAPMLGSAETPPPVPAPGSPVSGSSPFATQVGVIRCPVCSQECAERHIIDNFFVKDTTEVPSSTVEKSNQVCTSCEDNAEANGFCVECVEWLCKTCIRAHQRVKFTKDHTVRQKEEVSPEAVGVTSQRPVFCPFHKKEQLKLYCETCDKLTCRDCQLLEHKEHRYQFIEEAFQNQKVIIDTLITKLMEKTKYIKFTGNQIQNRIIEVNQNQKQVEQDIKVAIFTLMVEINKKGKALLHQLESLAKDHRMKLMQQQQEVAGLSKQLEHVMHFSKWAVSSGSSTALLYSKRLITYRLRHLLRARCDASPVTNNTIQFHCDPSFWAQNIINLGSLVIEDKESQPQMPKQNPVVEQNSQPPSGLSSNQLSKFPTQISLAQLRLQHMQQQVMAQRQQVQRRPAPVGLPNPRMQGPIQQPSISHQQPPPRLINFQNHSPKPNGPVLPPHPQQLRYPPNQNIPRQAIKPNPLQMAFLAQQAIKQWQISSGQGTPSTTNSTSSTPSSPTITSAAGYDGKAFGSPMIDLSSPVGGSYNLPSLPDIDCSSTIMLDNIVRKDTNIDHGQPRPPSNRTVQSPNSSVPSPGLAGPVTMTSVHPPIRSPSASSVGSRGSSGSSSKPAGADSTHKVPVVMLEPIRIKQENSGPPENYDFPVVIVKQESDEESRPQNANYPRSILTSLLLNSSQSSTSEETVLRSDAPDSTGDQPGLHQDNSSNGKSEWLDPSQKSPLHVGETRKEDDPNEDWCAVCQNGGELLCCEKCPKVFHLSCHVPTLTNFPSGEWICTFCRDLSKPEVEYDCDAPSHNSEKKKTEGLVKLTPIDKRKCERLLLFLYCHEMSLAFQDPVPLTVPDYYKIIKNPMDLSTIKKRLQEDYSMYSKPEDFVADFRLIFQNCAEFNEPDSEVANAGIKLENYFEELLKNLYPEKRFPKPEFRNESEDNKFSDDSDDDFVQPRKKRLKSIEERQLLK

Where “and” joins values, the source holds several entries; their conditions need not be identical. Equal values may be shown once. Residues, ends and D or L forms follow the SMILES beside them. *: point of attachment. CH2Cl = ClC*

Chain of Casein kinase I isoform delta (Homo sapiens) (P48730 whole entry, looked up, canonical isoform): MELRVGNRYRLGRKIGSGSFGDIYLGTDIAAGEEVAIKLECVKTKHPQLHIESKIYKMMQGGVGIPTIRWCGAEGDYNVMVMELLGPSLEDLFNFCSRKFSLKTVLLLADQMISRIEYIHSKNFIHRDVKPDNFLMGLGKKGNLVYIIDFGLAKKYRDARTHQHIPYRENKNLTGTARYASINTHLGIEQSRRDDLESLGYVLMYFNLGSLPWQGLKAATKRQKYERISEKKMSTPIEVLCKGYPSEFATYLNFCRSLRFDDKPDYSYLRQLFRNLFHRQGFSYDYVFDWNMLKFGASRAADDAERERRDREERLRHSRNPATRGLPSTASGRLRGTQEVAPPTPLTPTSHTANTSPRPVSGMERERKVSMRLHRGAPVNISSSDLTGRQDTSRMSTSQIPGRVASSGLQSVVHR
Chain of Tyrosine-protein kinase ABL1 (Homo sapiens) (P00519 whole entry): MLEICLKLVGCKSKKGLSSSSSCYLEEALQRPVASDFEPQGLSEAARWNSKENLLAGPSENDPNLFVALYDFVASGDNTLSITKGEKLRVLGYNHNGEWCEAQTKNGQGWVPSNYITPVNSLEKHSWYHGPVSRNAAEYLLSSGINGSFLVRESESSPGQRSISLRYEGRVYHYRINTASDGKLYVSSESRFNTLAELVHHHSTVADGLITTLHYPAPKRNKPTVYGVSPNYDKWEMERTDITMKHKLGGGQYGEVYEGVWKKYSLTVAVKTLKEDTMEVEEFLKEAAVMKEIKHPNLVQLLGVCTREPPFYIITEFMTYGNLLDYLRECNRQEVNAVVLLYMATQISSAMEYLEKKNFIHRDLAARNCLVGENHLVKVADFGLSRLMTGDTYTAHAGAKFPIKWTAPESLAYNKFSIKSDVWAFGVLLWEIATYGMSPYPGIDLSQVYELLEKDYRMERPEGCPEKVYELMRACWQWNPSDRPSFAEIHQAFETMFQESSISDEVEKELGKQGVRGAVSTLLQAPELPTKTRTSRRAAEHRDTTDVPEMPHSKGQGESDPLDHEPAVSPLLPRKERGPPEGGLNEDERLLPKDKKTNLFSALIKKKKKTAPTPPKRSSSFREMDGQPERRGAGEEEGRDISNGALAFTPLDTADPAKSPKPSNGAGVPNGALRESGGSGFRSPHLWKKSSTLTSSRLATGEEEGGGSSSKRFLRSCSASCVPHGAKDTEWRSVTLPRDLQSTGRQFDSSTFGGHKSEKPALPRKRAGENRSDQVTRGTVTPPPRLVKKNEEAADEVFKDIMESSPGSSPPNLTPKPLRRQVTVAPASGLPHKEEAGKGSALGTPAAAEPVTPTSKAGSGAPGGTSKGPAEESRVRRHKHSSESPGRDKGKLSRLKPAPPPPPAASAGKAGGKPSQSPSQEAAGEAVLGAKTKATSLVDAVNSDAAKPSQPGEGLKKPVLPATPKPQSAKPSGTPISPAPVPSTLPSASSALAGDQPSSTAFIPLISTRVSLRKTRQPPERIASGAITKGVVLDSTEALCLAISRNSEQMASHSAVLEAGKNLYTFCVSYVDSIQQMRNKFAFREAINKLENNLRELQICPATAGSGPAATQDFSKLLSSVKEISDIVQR
Chain of Mitogen-activated protein kinase 1 (Homo sapiens) (P28482 whole entry): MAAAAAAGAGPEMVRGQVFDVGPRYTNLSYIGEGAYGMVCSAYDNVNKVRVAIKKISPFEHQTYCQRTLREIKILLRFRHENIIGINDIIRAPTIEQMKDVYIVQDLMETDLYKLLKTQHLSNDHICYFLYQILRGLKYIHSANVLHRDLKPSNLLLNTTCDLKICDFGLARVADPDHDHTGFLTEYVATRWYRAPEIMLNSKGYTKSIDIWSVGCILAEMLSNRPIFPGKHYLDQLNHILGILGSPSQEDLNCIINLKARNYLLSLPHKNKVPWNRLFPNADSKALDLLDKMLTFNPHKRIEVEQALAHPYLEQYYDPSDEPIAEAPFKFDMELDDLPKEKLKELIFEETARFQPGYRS
Chain of Glycogen synthase kinase-3 beta (Homo sapiens) (P49841 whole entry, looked up): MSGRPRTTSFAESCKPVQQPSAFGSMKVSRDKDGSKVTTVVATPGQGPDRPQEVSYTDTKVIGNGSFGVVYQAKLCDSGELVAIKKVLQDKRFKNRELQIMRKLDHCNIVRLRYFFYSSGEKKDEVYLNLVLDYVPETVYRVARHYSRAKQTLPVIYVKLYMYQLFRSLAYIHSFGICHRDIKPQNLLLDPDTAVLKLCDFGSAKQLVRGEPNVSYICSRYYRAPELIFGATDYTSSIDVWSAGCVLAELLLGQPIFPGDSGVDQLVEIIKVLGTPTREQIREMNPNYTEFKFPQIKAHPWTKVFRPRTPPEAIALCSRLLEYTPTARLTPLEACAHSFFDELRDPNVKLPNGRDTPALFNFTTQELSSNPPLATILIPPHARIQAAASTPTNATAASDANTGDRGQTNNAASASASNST

Regarding `Cc1cc(OCCCNCC(C)(C)C(N)=O)ccc1Cc1c(O[C@@H]2O[C@H](CO)[C@@H](O)[C@H](O)[C@H]2O)n[nH]c1C(C)C`, the ΔTm in experiment [1] was 0.7 °C; in experiment [2] it was -2.92 °C; in experiment [3] it was 0.08 °C; in experiment [4] it was -0.08 °C; in experiment [5], -0.66 °C; in experiment [6] it was 0.38 °C. The ΔTm in experiment [7] was -2.36 °C; in experiment [8], 0.9 °C.

Regarding `CC(=O)N[C@@H](Cc1ccccc1)C(=O)N[C@@H](CC(C)C)C(=O)N[C@H](C(=O)N[C@@H](CC(=O)O)C(=O)CCl)[C@@H](C)O` (Ac-FLTD-CH2Cl), the ΔTm in experiment [1] is 0.28 °C; in experiment [2], -2.88 °C; in experiment [3], 0.03 °C; in experiment [4] it was 0.15 °C; in experiment [5], -0.18 °C; in experiment [6], -0.16 °C. In addition, the ΔTm is -0.89 °C in experiment [7] and -0.91 °C in experiment [8].

On to `Nc1ccc(-c2cccs2)cc1NC(=O)c1ccc(NC=O)cc1`, for which the ΔTm in experiment [1] was 0.87 °C; in experiment [2], 2.75 °C; in experiment [3], 1.18 °C; in experiment [4] it was -0.53 °C; in experiment [5] it was -0.36 °C; in experiment [6], 0.54 °C. The ΔTm in experiment [7] is 0.14 °C; in experiment [8], 1.27 °C.

As for `CC(C)Cc1nn(C)c(=O)c2c(SCCCO)n(Cc3cccc4ccccc34)cc12`, the ΔTm in experiment [1] was -3.82 °C and -3.97 °C; in experiment [2], -4.1 °C and -4.31 °C; in experiment [3] it was -0.96 °C and -1.96 °C; in experiment [4], -8.7 °C and -11.7 °C; in experiment [5] it was -0.77 °C and -4.36 °C; in experiment [7], -2.79 °C and -2.11 °C. Moreover, the ΔTm in experiment [8] is -0.87 °C and 0.82 °C.

In the case of `CCCOc1cccc(Oc2cc3c(cc2NS(=O)(=O)c2cccc(C(=O)NCCOCCOCCOCC(=O)N[C@H](C(=O)N4C[C@H](O)C[C@H]4C(=O)NCc4ccc(-c5scnc5C)cc4)C(C)(C)C)c2)n(C)c(=O)n3C)c1`, the ΔTm was 0.11 °C in experiment [1]; -8.44 °C in experiment [2]; -3.98 °C in experiment [3]; 0.83 °C in experiment [4]; -4.03 °C in experiment [5]; 0 °C in experiment [6]. In addition, the values for the ΔTm in experiment [7] and in experiment [8] were -2.91 °C and -3.82 °C, respectively.

`COc1ccccc1S(=O)(=O)Nc1ccc2c(c1)CN(C)C(=O)N2`: the ΔTm in experiment [1] is 0.3 °C; in experiment [3], 0.12 °C; in experiment [4] it was -0.3 °C; in experiment [5], -0.34 °C; in experiment [6] it was 0.22 °C; in experiment [7] it was -2.31 °C. The ΔTm in experiment [8] is -0.41 °C.

As to `CC1C(C#N)=C(N)OC2=C1C(=O)CC(c1cccc3ccccc13)C2` (centres undefined), the ΔTm in experiment [1] is 0.3 °C; in experiment [2] it was -2.09 °C; in experiment [3] it was -0.28 °C; in experiment [4], 3.72 °C; in experiment [5], 4.85 °C; in experiment [6] it was -2.01 °C. The ΔTm in experiment [7] was -0.97 °C; in experiment [8], -1.61 °C.

As to `COc1cc(Cl)ccc1C1=CN(c2ccc(-c3ccccc3OC)cc2)C2=NCCCN12`, the shift in melting temperature (ΔTm) was 0.67 °C in experiment [1]; -3.63 °C in experiment [2]; -0.6 °C in experiment [3]; -0.21 °C in experiment [4]; -0.51 °C in experiment [5]; -0.14 °C in experiment [6]. Also, the ΔTm was -2.63 °C in experiment [7] and -1.41 °C in experiment [8].

Turning to `Nc1cc(F)ccc1NC(=O)c1ccc(CNC(=O)/C=C/c2cccnc2)cc1`, the ΔTm in experiment [1] is 0.72 °C; in experiment [2], -1.97 °C; in experiment [3] it was -0.55 °C; in experiment [4], 0.17 °C; in experiment [5] it was -1.09 °C; in experiment [6] it was -3.81 °C. The results for the ΔTm in experiment [7] and in experiment [8] were -0.25 °C and -1.2 °C, respectively.

With `CN(Cc1cc(Br)cc(Br)c1N)C1CCCCC1`, the ΔTm in experiment [1] is -0.03 °C; in experiment [2], -2.64 °C; in experiment [3], -0.09 °C; in experiment [4] it was -0.11 °C; in experiment [5], -0.69 °C; in experiment [7], -0.8 °C. Besides, the ΔTm in experiment [8] is 0.31 °C.

Take `Cn1c(OC[C@H]2CC[C@H](C(F)(F)F)CC2)nn2c(C3CCOCC3)ncc2c1=O`: the ΔTm in experiment [1] is 0.42 °C; in experiment [2] it was -3.44 °C; in experiment [3], -0.19 °C; in experiment [4], -0.45 °C; in experiment [5] it was 0.18 °C; in experiment [6], 0.06 °C. For the same molecule, the ΔTm in experiment [7] is -2.37 °C; in experiment [8] it was -1.13 °C.

As for `NC(=O)[C@H]1CCCCc2c1[nH]c1ccc(Cl)cc21`, the ΔTm is 1.15 °C in experiment [1]; -1.22 °C in experiment [2]; 0.22 °C in experiment [3]; 0.38 °C in experiment [4]; 0.6 °C in experiment [5]; -0.5 °C in experiment [6]. The ΔTm in experiment [7] is 1.7 °C; in experiment [8] it was 0.16 °C.

With `Nc1ncnc2c1ncn2[C@@H]1O[C@H](C[C@@H](N)CC[C@H](N)C(=O)O)[C@@H](O)[C@H]1O`, the ΔTm in experiment [1] is 0.31 °C; in experiment [2] it was -2.03 °C; in experiment [3], -0.94 °C; in experiment [4], 0.18 °C; in experiment [5], -1.05 °C; in experiment [6] it was -1.35 °C. For the same molecule, the ΔTm is -1.45 °C in experiment [7] and -0.73 °C in experiment [8].

Take `Cn1ncc(-c2nn(C)c3ncnc(N4CCC4)c23)c1-c1ccc(C(F)(F)F)cc1`: the ΔTm in experiment [1] was 0.03 °C; in experiment [2] it was -2.92 °C; in experiment [3], -1.77 °C; in experiment [4], -0.3 °C; in experiment [5] it was -1.09 °C; in experiment [6] it was 0.4 °C. Further, the ΔTm in experiment [7] was -2.16 °C; in experiment [8], -2.31 °C.

Consider `CNCc1ccc(-c2[nH]c3cc(F)cc4c3c2CCNC4=O)cc1`, for which the ΔTm is 0.58 °C in experiment [1]; -1.77 °C in experiment [2]; 0.36 °C in experiment [3]; 0.56 °C in experiment [4]; 5.05 °C in experiment [5]; 0.13 °C in experiment [6]. Moreover, the ΔTm in experiment [8] is -0.05 °C.

Turning to `Cc1cc(OCc2nnc(SC3CCCC3)n2-c2cccnc2)ccc1-c1ccc(S(C)(=O)=O)cc1`, the ΔTm is -1.4 °C in experiment [1]; -2.52 °C in experiment [2]; 0.2 °C in experiment [3]; -0.2 °C in experiment [4]; -4.14 °C in experiment [5]; 0 °C in experiment [6]. For the same molecule, the ΔTm is -1.26 °C in experiment [7] and 0.18 °C in experiment [8].
